The results in this text go back to ChEMBL document CHEMBL3988442, “University of Dundee, Small-Polar-MMV Screening Library” (2021).

Molecules are shown by their SMILES.

One assay has as its system Trypanosoma cruzi. As to the kind of experiment: Trypanosoma cruzi phosphomannomutase and mannose-1-phosphate guanylyltransferase assay. It is filed as functional. More on the design: scale not given: direction of the effect not stated beside the values. The following applies: 10 µM.
As to `Cc1nonc1CC(=O)N1C[C@@H]2CC[C@H](C1)N(Cc1ccccc1)C2=O`, the Percent Effect was -4.83%.

In the case of `CCOCC(O)CN1CCN(C(=O)CC(C)C)CC1` (stereo not given), the Percent Effect was -4.62%.

For `Cc1cnc(C(=O)N2CCCN(Cc3csc(C)n3)CC2)cn1`, the Percent Effect was determined as 6.75%.

As to `CN1CCCC1CNC(=O)c1nnn(-c2ccc(F)cc2)c1C1CC1` (stereo not given), the Percent Effect was -5.86%.

Regarding `CN(Cc1cn2c(n1)CN(C(=O)CC1CC1)CC2)Cc1ccco1`, the Percent Effect was -0.197%.

For `Cc1cccc(Cn2ccc(NS(C)(=O)=O)n2)c1`, the Percent Effect worked out at 7.77%.

Consider `COc1cccc(COCC(=O)N2CCCC(N3CCCC3)CC2)c1` (stereo not given), for which the Percent Effect came to 2.26%.

For the molecule `OCCOCCN1CCCC1c1nc2cc(F)ccc2[nH]1` (stereo not given), the Percent Effect was -13.1%.

Turning to `Cc1cnn(CC(C)NCc2nc(-c3cccnc3)no2)c1` (stereo not given), the Percent Effect was -4.76%.

For the molecule `Cc1cc(C(=O)NCc2ccnc(N(C)C)c2)c(C)o1`, the Percent Effect is -5.24%.

On to `O=C(NCCn1ccnc1)c1cccc(F)c1`, for which the Percent Effect was -4.39%.

With `COc1ccccc1S(=O)(=O)Nc1ccc2c(C(=O)O)c[nH]c2c1`, the Percent Effect stood at 8.05%.

As for `O=C(Cc1cccc(Cl)c1)N[C@@H]1CCNC[C@H]1O`, the Percent Effect amounted to 4.2%.

`CC(=O)N(C)c1nc(CN2CCOC(Cn3cccn3)C2)cs1` (stereo not given): the Percent Effect was found to be 3.09%.

On to `N#CC1(C(=O)N2CCN(Cc3ccon3)CC2)CCC1`, for which the Percent Effect was -7.84%.

`COc1ccc(CN2CCCC(Nc3cccc(F)c3)C2)cc1O` (stereo not given): the Percent Effect was -0.293%.

Turning to `Cc1cccc(-n2cc(C(=O)N3CCn4c(C)nnc4C3)nn2)c1`, the Percent Effect was -4.17%.

For `COc1ccnc(N2CCN(C(=O)c3csc(C4CC4)n3)CC2)n1`, the Percent Effect was -2.05%.

Regarding `CCNC(=O)[C@@H]1C[C@H](NC(=O)c2cncnc2C)CN1CCCSC`, the Percent Effect is 3.17%.

On to `CCc1nc(CN2CCN(c3ncnc4cc(F)ccc34)CC2)no1`, for which the Percent Effect was -3.44%.

Consider `O=C(c1cccc(Cn2ccnc2)c1)N1CCCC(n2ccnc2)C1` (stereo not given), for which the Percent Effect worked out at 5.11%.

As to `O=C(COc1ccc(C(F)(F)F)cc1)NS(=O)(=O)c1cccnc1`, the Percent Effect was -1.5%.

`NS(=O)(=O)N1CCc2ccc(NC(=O)Cc3ccc(F)cc3)cc21`: the Percent Effect came to 4.31%.

As to `Cc1ccc(CC2CCCN2CC(=O)NCc2cccnc2)cc1` (stereo not given), the Percent Effect was 1.66%.

In the case of `CN(C)CC1CSCCCN1C(=O)Nc1ccc(C(C)(C)C)cc1` (stereo not given), the Percent Effect is -9.96%.

As to `CC(CNC(=O)c1ccc(Cl)cc1I)N1CCCC1` (stereo not given), the Percent Effect is 7.53%.

Regarding `Cc1ncsc1C(=O)N(C)Cc1cccc(Cl)c1`, the Percent Effect was 2.44%.

Take `COc1ccc(C2C3=C(COC3=O)Nc3[nH]nc(C)c32)cc1OC` (stereo not given): the Percent Effect is -6.68%.

As to `COCCN1CCc2cc(C(=O)N(C)C)c(NC(C)C)nc2CC1`, the Percent Effect is -2.25%.

Turning to `CCCC(=O)N1CCC(O)(Cn2c(CC)nc3ccccc3c2=O)CC1`, the Percent Effect was found to be 3.16%.

Consider `CCc1nnsc1C(=O)NC1CCN(c2ccccn2)CC1`, for which the Percent Effect is 5.38%.

On to `Cc1ccc(CN2CC(C(=O)Nc3ccccc3)C3(CCOCC3)C2)s1` (stereo not given), for which the Percent Effect was -0.579%.

`COc1cccc(CC2CN(C3CCN(C(C)=O)CC3)CCO2)c1` (stereo not given): the Percent Effect was -1.87%.

With `CCOCCCC(=O)NCCC(=O)N1CCN(c2ccccn2)CC1`, the Percent Effect was -3.99%.

For `Cc1nc(CN2CCc3cncnc3C2)oc1C`, the Percent Effect stood at 5.09%.

Regarding `Cc1csc(N2CCN(C(=O)Cc3ccsc3)CC2)n1`, the Percent Effect amounted to 7.26%.

As to `COc1ncccc1C(=O)N1CCN(C(=O)Cc2ccccn2)CC1`, the Percent Effect was 2.36%.

As for `Cc1cc(-c2nnc(SCC(=O)O)n2C(C)c2ccccc2)nn1C` (stereo not given), the Percent Effect was 6.32%.

In the case of `Cc1ccccc1CSCCn1nc2ccccn2c1=O`, the Percent Effect is -2.06%.

As for `Fc1cccc(-n2ccc(CN3CCCCC3Cn3cncn3)n2)c1` (stereo not given), the Percent Effect is -2.74%.

For another assay, the target named is T1, Arginase-2, mitochondrial (Homo sapiens) (UniProt P78540).
T1 sequence (whole entry): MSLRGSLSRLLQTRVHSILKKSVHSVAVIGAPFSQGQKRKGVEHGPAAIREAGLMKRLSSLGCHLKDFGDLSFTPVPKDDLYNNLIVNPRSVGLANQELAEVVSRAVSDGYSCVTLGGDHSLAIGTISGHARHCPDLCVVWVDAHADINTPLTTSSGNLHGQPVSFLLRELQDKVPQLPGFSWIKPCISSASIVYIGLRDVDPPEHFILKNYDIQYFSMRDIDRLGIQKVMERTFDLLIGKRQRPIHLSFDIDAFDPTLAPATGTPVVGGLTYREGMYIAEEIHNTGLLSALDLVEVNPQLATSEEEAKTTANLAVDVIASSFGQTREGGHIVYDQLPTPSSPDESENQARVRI
As to the kind of experiment: in vitro enzyme assay to detect the production of urea directly proportional to the activity of Arginase II. It is filed as functional. The conditions noted are these: 33.3 µM. More on the design: scale not given: in the data most compounds retested in dose-response had high values.
For the molecule `Cc1nonc1CC(=O)N1C[C@@H]2CC[C@H](C1)N(Cc1ccccc1)C2=O`, the Percent Effect is -2.86%.

With `CCOCC(O)CN1CCN(C(=O)CC(C)C)CC1` (stereo not given), the Percent Effect amounted to 0.401%.

Regarding `Cc1cnc(C(=O)N2CCCN(Cc3csc(C)n3)CC2)cn1`, the Percent Effect came out at 2%.

As to `CN1CCCC1CNC(=O)c1nnn(-c2ccc(F)cc2)c1C1CC1` (stereo not given), the Percent Effect came out at 0%.

`CN(Cc1cn2c(n1)CN(C(=O)CC1CC1)CC2)Cc1ccco1`: the Percent Effect is 8.16%.

As to `Cc1cccc(Cn2ccc(NS(C)(=O)=O)n2)c1`, the Percent Effect was -40%.

Take `COc1cccc(COCC(=O)N2CCCC(N3CCCC3)CC2)c1` (stereo not given): the Percent Effect came to 0%.

`OCCOCCN1CCCC1c1nc2cc(F)ccc2[nH]1` (stereo not given): the Percent Effect is -2.4%.

Consider `Cc1cnn(CC(C)NCc2nc(-c3cccnc3)no2)c1` (stereo not given), for which the Percent Effect is -1.32%.

Take `Cc1cc(C(=O)NCc2ccnc(N(C)C)c2)c(C)o1`: the Percent Effect was -1.42%.

As for `O=C(NCCn1ccnc1)c1cccc(F)c1`, the Percent Effect was determined as 0.36%.

`COc1ccccc1S(=O)(=O)Nc1ccc2c(C(=O)O)c[nH]c2c1`: the Percent Effect was -4.98%.

For `O=C(Cc1cccc(Cl)c1)N[C@@H]1CCNC[C@H]1O`, the Percent Effect amounted to 19.1%.

Take `CC(=O)N(C)c1nc(CN2CCOC(Cn3cccn3)C2)cs1` (stereo not given): the Percent Effect stood at 17.1%.

As to `N#CC1(C(=O)N2CCN(Cc3ccon3)CC2)CCC1`, the Percent Effect was found to be 9.89%.

For the molecule `COc1ccc(CN2CCCC(Nc3cccc(F)c3)C2)cc1O` (stereo not given), the Percent Effect was -0.744%.

On to `Cc1cccc(-n2cc(C(=O)N3CCn4c(C)nnc4C3)nn2)c1`, for which the Percent Effect is -8.38%.

Regarding `COc1ccnc(N2CCN(C(=O)c3csc(C4CC4)n3)CC2)n1`, the Percent Effect was 4.22%.

For `CCNC(=O)[C@@H]1C[C@H](NC(=O)c2cncnc2C)CN1CCCSC`, the Percent Effect was -3.59%.

On to `CCc1nc(CN2CCN(c3ncnc4cc(F)ccc34)CC2)no1`, for which the Percent Effect is 0%.

Take `O=C(c1cccc(Cn2ccnc2)c1)N1CCCC(n2ccnc2)C1` (stereo not given): the Percent Effect was -2.4%.

Take `O=C(COc1ccc(C(F)(F)F)cc1)NS(=O)(=O)c1cccnc1`: the Percent Effect was found to be 0.383%.

For the molecule `NS(=O)(=O)N1CCc2ccc(NC(=O)Cc3ccc(F)cc3)cc21`, the Percent Effect was -39.1%.

`Cc1ccc(CC2CCCN2CC(=O)NCc2cccnc2)cc1` (stereo not given): the Percent Effect was -5.92%.

Turning to `CN(C)CC1CSCCCN1C(=O)Nc1ccc(C(C)(C)C)cc1` (stereo not given), the Percent Effect was -5.81%.

For the molecule `CC(CNC(=O)c1ccc(Cl)cc1I)N1CCCC1` (stereo not given), the Percent Effect is -2.38%.

Regarding `Cc1ncsc1C(=O)N(C)Cc1cccc(Cl)c1`, the Percent Effect is -2.3%.

For the molecule `COc1ccc(C2C3=C(COC3=O)Nc3[nH]nc(C)c32)cc1OC` (stereo not given), the Percent Effect is -10.7%.

`COCCN1CCc2cc(C(=O)N(C)C)c(NC(C)C)nc2CC1`: the Percent Effect stood at 0.248%.

For the molecule `CCCC(=O)N1CCC(O)(Cn2c(CC)nc3ccccc3c2=O)CC1`, the Percent Effect was -1.16%.

With `CCc1nnsc1C(=O)NC1CCN(c2ccccn2)CC1`, the Percent Effect amounted to 21.1%.

For the molecule `Cc1ccc(CN2CC(C(=O)Nc3ccccc3)C3(CCOCC3)C2)s1` (stereo not given), the Percent Effect is -44.3%.

In the case of `COc1cccc(CC2CN(C3CCN(C(C)=O)CC3)CCO2)c1` (stereo not given), the Percent Effect is -2.76%.

For `CCOCCCC(=O)NCCC(=O)N1CCN(c2ccccn2)CC1`, the Percent Effect was -4.73%.

Take `Cc1nc(CN2CCc3cncnc3C2)oc1C`: the Percent Effect worked out at 16.8%.

Consider `Cc1csc(N2CCN(C(=O)Cc3ccsc3)CC2)n1`, for which the Percent Effect was 3.21%.

`COc1ncccc1C(=O)N1CCN(C(=O)Cc2ccccn2)CC1`: the Percent Effect is -2.37%.

Take `Cc1cc(-c2nnc(SCC(=O)O)n2C(C)c2ccccc2)nn1C` (stereo not given): the Percent Effect stood at 1.77%.

Regarding `Cc1ccccc1CSCCn1nc2ccccn2c1=O`, the Percent Effect turned out to be 4%.

Take `Fc1cccc(-n2ccc(CN3CCCCC3Cn3cncn3)n2)c1` (stereo not given): the Percent Effect was -1.14%.
